The values that follow come from PubChem BioAssay.

Assay [1] is described as follows: resazurin metabolic signal in HepG2 cells – cell-based, resazurin fluorescence, 24 h, PK04 Diversity Set, profiling panel (AID 1172). Further: test concentration not given here. The settings on record: HepG2 viability, higher = more signal.
Assay [2] is described as follows: budding yeast growth changes without added modifier – OD600, strain BY4716, 24 h, basal condition, primary screen (AID 1173). The settings on record: S. cerevisiae BY4716 growth, OD600, 24 h; higher = more signal, called active from +8 up or from −8 down.
The nature of assay [3]: viability profiling in MM1S myeloma cells – cell-based, resazurin fluorescence, basal, 24 h, PK04 Diversity Set, profiling panel (AID 1174).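 Further: MM1S multiple myeloma cell line; test concentration not given here.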 The settings on record: higher = more signal, called active from +8 up or from −8 down. For orientation: The colour change of resazurin is a common sign of viable cells or microbes.
The target of assay [4] is Dihydroorotate dehydrogenase (quinone), mitochondrial (Plasmodium falciparum (isolate 3D7)) (UniProt Q08210). Briefly: inhibition of P. falciparum DHODH – biochemical, C-terminal His tag, absorbance 600 nm, primary screen (AID 1175).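 Further: recombinant parasite enzyme with a five histidine tag at its C terminus; test concentration not given here.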 Particulars: PfDHODH enzyme, DCIP absorbance 600 nm; higher = more signal, called active from +8 up or from −8 down.
Dihydroorotate dehydrogenase (quinone), mitochondrial (Plasmodium falciparum (isolate 3D7)), sequence (Q08210 whole entry, looked up): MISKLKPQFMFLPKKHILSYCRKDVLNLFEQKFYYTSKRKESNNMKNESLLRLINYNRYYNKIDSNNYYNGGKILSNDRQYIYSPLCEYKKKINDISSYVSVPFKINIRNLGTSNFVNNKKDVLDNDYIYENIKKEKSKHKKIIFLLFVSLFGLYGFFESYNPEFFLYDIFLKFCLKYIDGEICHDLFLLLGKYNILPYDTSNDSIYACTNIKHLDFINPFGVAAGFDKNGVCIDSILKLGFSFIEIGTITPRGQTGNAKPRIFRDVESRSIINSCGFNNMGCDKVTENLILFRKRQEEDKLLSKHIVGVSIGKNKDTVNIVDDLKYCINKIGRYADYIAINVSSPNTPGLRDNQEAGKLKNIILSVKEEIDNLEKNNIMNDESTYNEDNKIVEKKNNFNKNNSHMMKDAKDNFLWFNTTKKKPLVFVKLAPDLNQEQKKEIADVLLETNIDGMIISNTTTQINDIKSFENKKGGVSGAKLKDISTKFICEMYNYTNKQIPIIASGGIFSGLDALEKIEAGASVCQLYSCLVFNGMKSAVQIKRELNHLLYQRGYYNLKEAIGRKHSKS
The nature of assay [5]: inhibition of PAO1 biofilm formation – strain PAO1, LB-PBS medium, absorbance 600 nm, primary screen (AID 1176). Further: test concentration not given here. The settings on record: P. aeruginosa PAO1 growth/biofilm, A600, 12 h; higher = more signal.
Assay [6] can be described thus: growth modulation of vineyard yeast isolate – strain RM11-1a, OD600, basal, 24 h, primary screen (AID 1177).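 Further: cultures grown under basal conditions with no added stressor; test concentration not given here.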 Particulars: S. cerevisiae RM11-1a growth, OD600, 24 h; higher = more signal, called active from +8 up or from −8 down.
A short description of assay [7]: growth of efflux-deficient E. coli DRC39 – strain DRC39, OD650, 24 h, E. coli filamentation inducers, primary screen (AID 1178).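 Further: growth measured as culture turbidity by optical density at 650 nm; test concentration not given here.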 The settings on record: E. coli DRC39 acrAB, higher = more signal, called active from +8 up or from −8 down.
Assay [8] is described as follows: growth of efflux-deficient E. coli DRC39 – strain DRC39, OD650, 48 h, E. coli filamentation inducers, primary screen (AID 1179).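 Further: screen aims at cell division blockers that make cells filament.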 Particulars: E. coli DRC39 delta-acrAB growth, higher = more signal, called active from +8 up or from −8 down.
Assay [9] in a line: viability profiling in RPMI8226 myeloma cells – cell-based, resazurin fluorescence, basal, 24 h, PK04 Diversity Set, profiling panel (AID 1180).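 Further: RPMI8826 multiple myeloma cell line at 5000 cells per well; test concentration not given here.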 The settings on record: higher = more signal.
Assay [10] addresses E3 ubiquitin-protein ligase XIAP (Homo sapiens) (UniProt P98170). Briefly: small molecules binding XIAP protein – biophysical, small-molecule microarray, fluorescence 635 nm, primary screen (AID 1181).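 Further: score merges 667 nm emission and signal to noise over triplicate slides.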 The settings on record: higher = more signal.

The source made the active and inactive calls. Unless noted, how the calls were made is not given here.

E3 ubiquitin-protein ligase XIAP (Homo sapiens), sequence (P98170 whole entry, looked up): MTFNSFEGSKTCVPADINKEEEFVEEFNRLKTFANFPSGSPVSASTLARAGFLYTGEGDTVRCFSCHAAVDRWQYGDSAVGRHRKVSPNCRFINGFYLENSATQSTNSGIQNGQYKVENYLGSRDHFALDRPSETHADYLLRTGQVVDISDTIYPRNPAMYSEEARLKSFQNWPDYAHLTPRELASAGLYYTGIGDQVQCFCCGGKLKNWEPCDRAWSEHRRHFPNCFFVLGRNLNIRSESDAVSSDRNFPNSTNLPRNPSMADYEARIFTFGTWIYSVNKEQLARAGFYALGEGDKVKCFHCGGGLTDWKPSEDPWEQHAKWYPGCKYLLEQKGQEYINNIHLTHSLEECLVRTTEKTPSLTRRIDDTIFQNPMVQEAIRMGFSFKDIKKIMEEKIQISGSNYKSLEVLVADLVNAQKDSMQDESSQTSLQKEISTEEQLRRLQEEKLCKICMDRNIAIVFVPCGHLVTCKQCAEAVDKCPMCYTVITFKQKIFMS

As for `CO[C@H]1O[C@H](CO)[C@@H](OC(=O)Nc2ccc3c(c2)OCO3)[C@H](OC(=O)Nc2ccccc2)[C@@H]1OC(=O)Nc1ccccc1`, the z-score in assay [1] was -0.671; in [2] it was -0.328 (inactive); in assay [3], -1.24 (inactive); in assay [5], 0.345 (inactive); in [6], 1.13 (inactive); in [7], 0.399 (inactive). In addition, the values for the z-score in assay [8] and in assay [9] were -0.409 (inactive) and -0.682, respectively. Further, the composite z-score in [4] was -0.0612 (inactive); in assay [10], 0.319.

Turning to `COC(=O)[C@@]1(Cc2ccccc2)[C@H]2c3cc(C(=O)N4CCCC4)n(CCN4CNCC4=O)c3C[C@H]2CN1C(=O)c1ccccc1`, the z-score in [1] was 0.276; in assay [2], 0.864 (inactive); in [3] it was 0.327 (inactive); in [5] it was -0.167 (inactive); in assay [6], -0.189 (inactive); in [7] it was 0.499 (inactive). Further, the values for the z-score in [8] and in assay [9] were -0.321 (inactive) and 0.742, respectively. For the same compound, the results for the composite z-score in [4] and in assay [10] were -0.482 (inactive) and 0.414, respectively.

Take `CC(C)C[C@@H]1NC(=O)[C@H]2C[C@@H](C(=O)NCCCCCC[N+](C)(C)C)[C@@H](c3ccc(O)cc3)N2C1=O`: the z-score is 1.27 in assay [1]; -0.213 (inactive) in assay [2]; 0.771 (inactive) in assay [3]; -1.04 (inactive) in assay [5]; 0.817 (inactive) in assay [6]; 0.385 (inactive) in assay [7]. In addition, the z-score is 0.19 (inactive) in [8] and 0.985 in [9]. The composite z-score in assay [4] is -1.51 (inactive); in [10] it was -0.176.

For `CC(C)[C@H]1NC(=O)[C@@]23C(=O)N[C@@H](Cc4ccccc4)C2[C@H](C)[C@@]2(C)O[C@H]2C3/C=C/C/C=C\CNC(=O)[C@H](C)NC1=O` (stereo not given in full), the z-score in assay [1] was -0.546; in [2], 0.976 (inactive); in assay [3], 0.323 (inactive); in [5] it was 1.13 (inactive); in assay [6], 1.01 (inactive); in assay [7], -0.198 (inactive). Moreover, the z-score in assay [8] was -0.301 (inactive); in assay [9] it was 0.142. Moreover, the composite z-score in assay [4] is -0.0591 (inactive); in assay [10], -0.129.

Turning to `COC(=O)[C@@]1(Cc2ccccc2N=[N+]=[N-])N=C(c2ccc(OCCCO)cc2)O[C@H]1c1ccccc1CN=[N+]=[N-]`, the z-score in assay [1] is -4.57; in assay [2], 1.16 (inactive); in assay [3] it was -8.21 (active); in [5] it was 0.383 (inactive); in assay [6] it was 0.992 (inactive); in assay [7], 0.23 (inactive). Also, the z-score in [8] is 0.887 (inactive); in [9] it was -7. The composite z-score is 0.648 (inactive) in [4] and 0.264 in assay [10].

`CC1CC/C=C\[C@H]2OC34C=CCN(Cn5nnc6ccccc65)C(=O)[C@H]3N(C(C)CO)C(=O)[C@@H]4C2C(=O)O1` (stereo not given in full): the z-score was 0.142 in assay [1]; -0.0496 (inactive) in [2]; 0.035 (inactive) in assay [3]; -0.0837 (inactive) in [5]; 0.472 (inactive) in assay [6]; 0.756 (inactive) in assay [7]. The z-score in [8] was 0.665 (inactive); in [9], 0.0911. Also, the composite z-score in assay [4] was 0.853 (inactive); in [10] it was 0.282.

`O=C(N1CCCCC1)[C@@]1(CCS(=O)(=O)c2ccccc2)N=C(c2ccc(OCCCO)cc2)O[C@H]1c1ccccc1`: the z-score in [1] is 0.233; in assay [2], 0.0247 (inactive); in assay [3], -2.91 (inactive); in [5], -1.01 (inactive); in assay [6], 0.0929 (inactive); in [7], 1.33 (inactive). The z-score was 0.561 (inactive) in assay [8] and -2.78 in assay [9]. In addition, the composite z-score in [4] is 1.05 (inactive); in assay [10] it was 0.198.

Consider `CCCC=C(CCC)[C@@H](NS(=O)(=O)c1ccc(C(F)(F)F)cc1)c1ccc(-c2ccccc2)cc1`, for which the z-score in assay [1] was 2.18; in [2] it was 1.05 (inactive); in assay [3], 1.14 (inactive); in [5] it was -1.16 (inactive); in assay [6], 1.41 (inactive); in assay [7] it was 0.0852 (inactive). In addition, the z-score in [8] is -0.839 (inactive); in assay [9], 0.719. Besides, the composite z-score in assay [4] was 0.472 (inactive); in [10], 0.0264.

For `COc1cc(CO)cc(I)c1O[C@H]1C=C(C(=O)NCCO)C[C@@H](N(CC2CCCCC2)C(=O)c2cc3ccccc3oc2=O)[C@@H]1O`, the z-score in [1] is 0.479; in assay [2] it was -0.514 (inactive); in assay [3] it was 0.308 (inactive); in [5], 0.343 (inactive); in [6], 0.372 (inactive); in assay [7] it was 0.663 (inactive). Moreover, the z-score is 0.283 (inactive) in [8] and 0.393 in assay [9]. Besides, the composite z-score is -0.23 (inactive) in assay [4] and -0.12 in assay [10].

On to `O=C(NCc1ccccc1)[C@@]1(Cc2ccccc2)COC(c2ccc(OCCCO)cc2)=N1`, for which the z-score is -2.41 in assay [1]; 0.0178 (inactive) in [2]; -6.53 (inactive) in [3]; 0.162 (inactive) in [5]; 3.65 (inactive) in assay [6]; 0.11 (inactive) in assay [7]. In addition, the z-score in [8] was -0.762 (inactive); in assay [9], -5.69. Moreover, the composite z-score in assay [4] is 1.1 (inactive); in assay [10], -0.217.

For `COCCOC(=O)N1C(=O)[C@@]2(c3cc(C#CCCO)ccc31)[C@H](c1ccc(O)cc1)N1[C@H](c3ccccc3)[C@H](c3ccccc3)OC(=O)[C@H]1[C@@H]2C(=O)Nc1nc2ccccc2s1`, the z-score is 0.484 in [1]; -0.297 (inactive) in assay [2]; -0.617 (inactive) in assay [3]; 0.485 (inactive) in assay [5]; 0.39 (inactive) in [6]; 0.438 (inactive) in assay [7]. The figures for the z-score in assay [8] and in [9] were -0.619 (inactive) and 0.179, respectively. The composite z-score was 0.864 (inactive) in assay [4] and 0.267 in assay [10].

As for `C=CCOC(=O)[C@@H]1[C@H]2C(=O)O[C@H](c3ccccc3)[C@H](c3ccccc3)N2[C@H](c2ccc(OCCOC(=O)[C@H]3C[C@H]4C(=O)N[C@@H](CCCCNC(C)=O)C(=O)N4[C@H]3c3ccc(O)cc3)cc2)[C@@]12C(=O)Nc1ccc(I)cc12`, the z-score in assay [1] is -0.0657; in assay [2], 1.87 (inactive); in assay [3] it was -0.967 (inactive); in assay [5], 2.56 (inactive); in [6], 2.34 (inactive); in [7], -0.0715 (inactive). Also, the z-score in [8] is -0.649 (inactive); in assay [9], -0.145. The composite z-score in [4] is 0.626 (inactive); in [10] it was -0.0566.
